The target in one test is Albumin (Bos taurus) (UniProt P02769). Put plainly: bovine serum albumin binders on microarray, profiling panel, artefact control for SMM control protein annotation, biochemical, small-molecule microarray, Alexa647 label, 635/667 nm fluorescence (AID 1118).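 Note: score merges 667 nm emission intensity and signal-to-noise per printed compound spot.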 Conditions: BSA-A647 binding, fluorescence 635 nm, higher = more signal.
Test [1] in a line: small-molecule microarray binders of probe aXIP, primary screen, biochemical, NeuroSMM set, 635/667 nm fluorescence (AID 1119).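 Note: probe is the protein aXip251-270 applied at 1 µg/mL to compound-printed slides; binding of probe to printed compounds measured as 667 nm fluorescence plus signal to noise.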 Conditions: higher = more signal, called active from +8 up or from −8 down.
The nature of test [2]: small-molecule binders of probe aNOTCH3, primary screen, biochemical, small-molecule microarray, 635/667 nm fluorescence (AID 1120).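 Note: probe is a biotin-tagged antibody raised against NOTCH3 rather than NOTCH3 protein; score merges spot fluorescence near 667 nm with spot signal to noise.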 Conditions: higher = more signal.
The nature of test [3]: small-molecule binders of probe aNOTCH2, primary screen, biochemical, small-molecule microarray, 635/667 nm fluorescence (AID 1121).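 Note: score merges feature fluorescence read at 667 nm with its signal to noise.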 Conditions: higher = more signal.
The target of test [4] is Carbonic anhydrase 2 (Homo sapiens) (UniProt P00918). Put plainly: CAII small-molecule binders, profiling panel, biochemical, small-molecule microarray, Alexa647-labelled CAII (AID 1122). Conditions: CAII-A647 binding fluorescence, higher = more signal.
The nature of test [5]: COS7 lysate on small-molecule microarray, probe aHis, 635 nm (AID 1123).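 Note: z-score combines 667nm fluorescence intensity with signal-to-noise per printed compound spot.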 Conditions: COS7 cell lysate, fluorescence, higher = more signal.
A short description of test [6]: compound binding in COS7 lysate, probe aLAP1, primary screen, cell lysate, small-molecule microarray (AID 1124).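 Note: lysate comes from COS7 cells expressing LAP1 and is applied at 0.3 µg/mL; score merges spot fluorescence near 667 nm with signal-to-noise over triplicate slides.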 Conditions: probe aLAP1, fluorescence, higher = more signal.
In the next test the test system is Sam68 (KHDRBS1). Kind of test: Sam68 small-molecule binders, primary screen, biochemical, small-molecule microarray, 635 nm fluorescence (AID 1125).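 Note: score merges 667 nm channel intensity with signal to noise over triplicate slides.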 The following applies: small-molecule microarray binding, higher = more signal.
Test [7] has as its system Chordin-like protein 2 (CHRDL2). Put plainly: CHRDL2 small-molecule binders, primary screen, biochemical, small-molecule microarray, 635 nm fluorescence (AID 1126).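 Note: printed compound slides probed with Chrdl2 protein at 4 µg/mL for 1 h at 4 C; score merges 667 nm emission intensity with signal to noise over three replicate slides.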 Conditions: small-molecule microarray binding, fluorescence 635 nm; higher = more signal.
Test [8] addresses Concanavalin-A (Canavalia ensiformis) (UniProt P02866). Kind of test: ConA small-molecule binders, primary screen, artefact control for SMM control protein annotation, biochemical, small-molecule microarray, Alexa647 label, 635 nm (AID 1127).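 Note: z combines 667 nm emission intensity with signal-to-noise across three replicate slides.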 Conditions: ConA-A647 binding fluorescence, higher = more signal.
Test [9] can be described thus: anti-His antibody binders, primary screen, artefact control for SMM control protein annotation, biochemical, small-molecule microarray, 635 nm fluorescence (AID 1128).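 Note: score merges feature fluorescence with signal-to-noise for each printed compound spot.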 Conditions: anti-His Alexa647 antibody binding, higher = more signal.
Test [10] concerns Human papillomavirus type 1a E7 protein (residues 1-88). Put plainly: HPV1a E7 small-molecule binders, primary screen, biochemical, small-molecule microarray, residues 1-88, 635 nm (AID 1129). Conditions: small-molecule microarray binding, fluorescence 635 nm; higher = more signal.
Test [11] concerns the target Focal adhesion kinase 1 (Homo sapiens) (UniProt Q05397). Kind of test: small-molecule microarray binders of FAK, primary screen, biochemical, 635/667 nm fluorescence, BSA, DTT (AID 1130).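 Note: composite of spot emission at 667 nm and signal to noise over triplicate slides.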 The following applies: PTK2 binding, 635 nm fluorescence, higher = more signal.
Test [12] has as its system Fibrinogen (Alexa647-labelled). Put plainly: fibrinogen binders on compound microarrays, profiling panel, artefact control for SMM control-protein annotation, biochemical, small-molecule microarray, 635/667 nm fluorescence (AID 1131).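 Note: z-score merges 667 nm fluorescence with per-spot signal-to-noise over triplicate slides.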 Conditions: fibrinogen-A647 binding fluorescence, higher = more signal.
Test [13] concerns the target Follistatin (Homo sapiens) (UniProt P19883). Kind of test: follistatin binders on small-molecule microarrays, primary screen, biochemical, small-molecule microarray, 635/667 nm fluorescence (AID 1132). Conditions: FST binding, 635 nm fluorescence, higher = more signal.
Test [14] addresses Fibroblast growth factor 2 (Homo sapiens) (UniProt P09038). Kind of test: FGF2 binders on small-molecule microarrays, primary screen, biochemical, small-molecule microarray, 635/667 nm fluorescence (AID 1133). The following applies: small-molecule microarray binding, FGF2, fluorescence 635/667; higher = more signal.
A short description of test [15]: mitochondrial membrane potential change in A549 cells, profiling panel, cell-based, JC-1 fluorescence, basal, 24 h, 100 nL (AID 1138).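 Note: A549 lung adenocarcinoma cells under basal conditions with no added stimulus; test concentration not given here.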 Conditions: higher = more signal.
The next test concerns Lefty1. Kind of test: Lefty1 binders on small-molecule microarrays, primary screen, biochemical, small-molecule microarray, 635/667 nm fluorescence (AID 1139). Conditions: small-molecule microarray binding, fluorescence 635/667; higher = more signal.
The subject of test [16] is wheat germ agglutinin (Triticum aestivum), Alexa647-labelled. Put plainly: wheat germ agglutinin binders on compound microarrays, profiling panel, artefact control for SMM control-protein annotation, biochemical, small-molecule microarray, 635/667 nm fluorescence (AID 1140).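 Note: score merges 667 nm feature emission with signal to noise over triplicate slides.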 The following applies: WGA-A647 binding, 635 nm fluorescence, higher = more signal.
Test [17] concerns the target Luciferin 4-monooxygenase (Photinus pyralis) (UniProt P08659). Kind of test: firefly luciferase enzyme inhibitors, primary screen, biochemical, luminescence, purified enzyme, 2006 set (AID 1141).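 Note: cell-free assay with purified firefly luciferase at 100 ng per well in PBS; test concentration not given here.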 Conditions: SteadyGlo luminescence, 30 min, higher = more signal, called active from +8 up or from −8 down.

Active and inactive are the calls of the source.

Sequence of Fibroblast growth factor 2 (Homo sapiens) (P09038 whole entry, looked up): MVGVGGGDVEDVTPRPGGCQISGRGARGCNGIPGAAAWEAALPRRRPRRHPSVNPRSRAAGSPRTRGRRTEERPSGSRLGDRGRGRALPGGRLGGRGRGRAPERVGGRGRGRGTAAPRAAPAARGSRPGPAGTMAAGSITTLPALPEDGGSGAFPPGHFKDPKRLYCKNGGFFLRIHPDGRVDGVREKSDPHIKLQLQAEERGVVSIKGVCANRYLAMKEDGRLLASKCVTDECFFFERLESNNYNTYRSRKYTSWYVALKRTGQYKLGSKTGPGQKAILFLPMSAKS
Sequence of Concanavalin-A (Canavalia ensiformis) (P02866 whole entry, looked up): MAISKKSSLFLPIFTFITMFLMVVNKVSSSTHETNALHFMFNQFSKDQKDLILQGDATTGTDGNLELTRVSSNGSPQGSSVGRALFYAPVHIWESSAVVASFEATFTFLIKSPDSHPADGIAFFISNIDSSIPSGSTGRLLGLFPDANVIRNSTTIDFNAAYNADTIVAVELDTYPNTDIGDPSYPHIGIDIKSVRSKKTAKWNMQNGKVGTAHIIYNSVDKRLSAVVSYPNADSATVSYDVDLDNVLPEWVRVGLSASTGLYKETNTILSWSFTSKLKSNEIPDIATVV
Sequence of Luciferin 4-monooxygenase (Photinus pyralis) (P08659 whole entry, looked up): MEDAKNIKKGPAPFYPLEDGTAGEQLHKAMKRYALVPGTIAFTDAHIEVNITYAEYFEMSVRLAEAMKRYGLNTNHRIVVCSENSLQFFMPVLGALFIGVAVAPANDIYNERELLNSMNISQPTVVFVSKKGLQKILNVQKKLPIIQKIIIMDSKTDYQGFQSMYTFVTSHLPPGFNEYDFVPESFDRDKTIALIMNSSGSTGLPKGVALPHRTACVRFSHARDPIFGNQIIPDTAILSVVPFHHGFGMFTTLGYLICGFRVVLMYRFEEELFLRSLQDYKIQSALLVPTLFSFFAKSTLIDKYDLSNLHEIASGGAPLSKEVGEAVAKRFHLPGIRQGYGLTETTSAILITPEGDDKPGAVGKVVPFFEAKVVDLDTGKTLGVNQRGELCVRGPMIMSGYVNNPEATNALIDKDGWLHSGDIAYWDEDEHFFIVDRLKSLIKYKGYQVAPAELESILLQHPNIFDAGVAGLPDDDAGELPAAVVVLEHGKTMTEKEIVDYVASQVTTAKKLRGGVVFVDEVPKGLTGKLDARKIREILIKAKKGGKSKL
Sequence of Albumin (Bos taurus) (P02769 whole entry, looked up): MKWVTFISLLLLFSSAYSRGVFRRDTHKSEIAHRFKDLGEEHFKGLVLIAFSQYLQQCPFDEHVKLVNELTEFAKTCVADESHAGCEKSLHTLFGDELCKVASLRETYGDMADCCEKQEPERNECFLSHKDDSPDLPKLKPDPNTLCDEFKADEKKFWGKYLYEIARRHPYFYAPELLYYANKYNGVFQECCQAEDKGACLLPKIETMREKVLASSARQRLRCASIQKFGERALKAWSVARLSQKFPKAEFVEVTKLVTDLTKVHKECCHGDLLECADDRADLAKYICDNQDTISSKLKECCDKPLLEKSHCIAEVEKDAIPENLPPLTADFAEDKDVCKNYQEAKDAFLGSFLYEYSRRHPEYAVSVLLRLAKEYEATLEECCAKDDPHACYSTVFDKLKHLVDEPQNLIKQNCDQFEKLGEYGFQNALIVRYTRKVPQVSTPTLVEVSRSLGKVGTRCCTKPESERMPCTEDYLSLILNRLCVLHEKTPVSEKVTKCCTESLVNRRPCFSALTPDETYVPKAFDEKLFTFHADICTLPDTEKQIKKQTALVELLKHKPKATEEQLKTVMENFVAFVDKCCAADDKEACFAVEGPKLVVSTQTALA
Sequence of Follistatin (Homo sapiens) (P19883 whole entry, looked up): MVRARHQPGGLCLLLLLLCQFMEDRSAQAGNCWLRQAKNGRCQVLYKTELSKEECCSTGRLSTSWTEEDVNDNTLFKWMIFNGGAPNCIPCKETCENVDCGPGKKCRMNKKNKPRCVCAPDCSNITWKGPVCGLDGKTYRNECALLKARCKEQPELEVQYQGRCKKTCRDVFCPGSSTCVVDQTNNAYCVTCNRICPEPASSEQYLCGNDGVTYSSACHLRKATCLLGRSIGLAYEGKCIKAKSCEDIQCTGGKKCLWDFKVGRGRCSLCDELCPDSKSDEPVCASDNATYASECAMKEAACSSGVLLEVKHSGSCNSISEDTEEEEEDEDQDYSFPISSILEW
Sequence of Focal adhesion kinase 1 (Homo sapiens) (Q05397 whole entry, looked up): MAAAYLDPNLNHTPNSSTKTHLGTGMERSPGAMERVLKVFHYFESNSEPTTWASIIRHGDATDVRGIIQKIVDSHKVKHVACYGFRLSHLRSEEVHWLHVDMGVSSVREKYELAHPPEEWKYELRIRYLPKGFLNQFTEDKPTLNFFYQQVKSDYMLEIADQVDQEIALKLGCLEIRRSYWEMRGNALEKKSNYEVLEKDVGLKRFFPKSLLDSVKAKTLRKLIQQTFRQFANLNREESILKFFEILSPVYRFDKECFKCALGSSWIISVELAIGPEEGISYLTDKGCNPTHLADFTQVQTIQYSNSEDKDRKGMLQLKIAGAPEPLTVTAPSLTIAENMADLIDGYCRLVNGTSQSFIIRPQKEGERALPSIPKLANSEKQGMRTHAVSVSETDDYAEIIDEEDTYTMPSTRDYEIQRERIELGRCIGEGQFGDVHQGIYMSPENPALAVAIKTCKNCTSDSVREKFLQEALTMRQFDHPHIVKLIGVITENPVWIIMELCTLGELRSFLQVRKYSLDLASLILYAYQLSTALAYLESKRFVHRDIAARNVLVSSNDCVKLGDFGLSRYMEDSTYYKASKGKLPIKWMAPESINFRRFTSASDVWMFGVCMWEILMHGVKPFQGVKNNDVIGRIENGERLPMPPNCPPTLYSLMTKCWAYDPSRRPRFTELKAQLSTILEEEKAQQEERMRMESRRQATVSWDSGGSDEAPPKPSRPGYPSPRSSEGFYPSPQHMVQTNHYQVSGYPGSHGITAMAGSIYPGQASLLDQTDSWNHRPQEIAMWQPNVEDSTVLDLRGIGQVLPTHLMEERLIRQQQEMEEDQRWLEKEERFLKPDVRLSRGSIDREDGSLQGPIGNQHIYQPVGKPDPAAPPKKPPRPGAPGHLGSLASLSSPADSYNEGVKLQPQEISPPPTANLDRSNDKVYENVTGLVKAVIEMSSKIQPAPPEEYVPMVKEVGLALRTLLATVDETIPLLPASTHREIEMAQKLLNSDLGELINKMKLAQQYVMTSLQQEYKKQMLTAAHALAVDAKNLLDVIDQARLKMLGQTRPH

For `O=c1cccc(CCc2ccccc2)o1`, the composite z-score with Albumin (Bos taurus) is -0.284; in test [2] it was -0.301; in [3], -0.0986; in [4] it was 0.731; in test [5] it was 0.89; in test [6], -0.397. In addition, the composite z-score was 0.854 in the test on Sam68 (KHDRBS1); 0.146 in test [7]; 0.283 in test [8]; 1.24 in test [9]; 0.741 in [10]; 0.675 in [11]. The composite z-score in [12] was -0.229; in test [13] it was 0.641; in test [14] it was 0.257; with Lefty1, 0.593; in test [16] it was 0.211. Further, in test [1], the composite Z-score was 0.338 (inactive). The values for the z-score in test [15] and in [17] were 0.426 and 0.0302 (inactive), respectively.

Turning to `COc1ccc(C#Cc2ccc3c(c2)[C@]2(C(=O)N3)[C@H](C(=O)NC[C@H](O)c3ccccc3)[C@H]3C(=O)O[C@H](c4ccccc4)[C@H](c4ccccc4)N3[C@@H]2c2ccccc2OCCO)cc1`, the composite z-score with Albumin (Bos taurus) is 0.566; in test [2], 0.175; in [3], -0.0157; in test [4], 0.575; in [5] it was 1.8; in test [6] it was 1.03. The composite z-score in the test on Sam68 (KHDRBS1) is 1.29; in [7] it was 0.469; in test [8], 1.14; in [9], 1.05; in [10] it was 1.19; in [11], 0.686. Besides, the composite z-score is 0.844 in test [12]; 1.09 in [13]; 0.604 in [14]; 1.42 in the test on Lefty1; 0.855 in test [16]. Also, the composite Z-score in test [1] is 0.29 (inactive). Moreover, the z-score in test [15] was -1.79; in test [17], -0.361 (inactive).

Take `COc1ccc(C#Cc2ccc3c(c2)[C@]2(C(=O)N3)[C@H](C(=O)NC[C@H](O)c3ccccc3)[C@H]3C(=O)O[C@H](c4ccccc4)[C@H](c4ccccc4)N3[C@@H]2c2ccc(OCCO)cc2)cc1`: the composite z-score in the test with Albumin (Bos taurus) is 0.265; in test [2], 0.196; in test [3], -0.125; in [4], 0.357; in [5], 1.97; in [6] it was 0.635. Moreover, the composite z-score is 1.33 in the test on Sam68 (KHDRBS1); 0.473 in test [7]; 1.17 in test [8]; 0.408 in test [9]; 0.991 in test [10]; 0.303 in [11]. For the same molecule, the composite z-score is 0.964 in [12]; 1.36 in test [13]; 1.19 in [14]; 1.22 in the test with Lefty1; 1.13 in test [16]. Besides, the composite Z-score in test [1] was 0.53 (inactive). Further, the z-score in [15] was -1.96; in test [17], -1.58 (inactive).

In the case of `COCCOC(=O)N1C(=O)[C@@]2(c3cc(C#CCNC(N)=O)ccc31)[C@H](c1ccccc1OCCO)N1[C@H](c3ccccc3)[C@H](c3ccccc3)OC(=O)[C@H]1[C@@H]2C(N)=O`, the composite z-score in the test with Albumin (Bos taurus) is -0.117; in test [2], -0.0345; in test [3] it was -0.148; in [4], 0.475; in test [5] it was -0.726; in [6], 0.177. The composite z-score with Sam68 (KHDRBS1) is 1.22; in [7] it was 0.616; in test [8], 1.18; in [9] it was 0.208; in test [10] it was 1.15; in [11] it was 0.189. Besides, the composite z-score is 0.963 in [12]; 1.25 in test [13]; 0.917 in [14]; 0.782 in the test on Lefty1; 0.305 in [16]. Further, the composite Z-score in test [1] was -0.479 (inactive). Also, the values for the z-score in [15] and in [17] were -1.24 and -0.868 (inactive), respectively.

Take `O=C1C2C=CC(C(O)c3ccc(B(O)O)cc3)N(Nc3ccccc3)C2C(=O)N1c1ccccc1` (stereo not given): the composite z-score with Albumin (Bos taurus) is 0.764; in test [2] it was 0.127; in [3], -0.0438; in test [4] it was 0.793; in test [5], 0.408; in test [6], -0.0389. For the same molecule, the composite z-score in the test on Sam68 (KHDRBS1) is -0.346; in [7], -0.0149; in [8] it was -0.874; in test [9], 0.56; in test [10], -0.935; in test [11], 1.44. Also, the composite z-score in test [12] is -0.0877; in test [13], 0.0669; in test [14], -0.581; in the test with Lefty1, -0.698; in [16], -0.0504. Besides, the composite Z-score in test [1] was 0.387 (inactive). The z-score in [15] was -1.4; in test [17] it was -0.331 (inactive).

The values are drawn from PubChem BioAssay.
